# Measurements taken from PubChem BioAssay (NCI).
# This is part of a sample that, as a whole, favours compounds with a hit. Of some 83,000 tested, about 20% had one in any assay.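 Interpretation: 100, growth as untreated; towards 0, rising growth inhibition; 0, no net growth; 0 to -100, cell death. Compounds scoring below 10 were considered active.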 The source made the active and inactive calls.
# System: MDA-MB-468 breast
# Assay: NCI-60 one-dose screen, 48 h (100 = growth as untreated, 0 = no growth, -100 = all killed)
# Settings: 10 µM unless noted
row,SMILES,growth
1,N=C(N)c1ccc(-c2ccc(-c3ccc(Cl)cc3Cl)s2)cc1F,-63.5% (active)
2,O=[N+]([O-])c1ccc(Oc2cc(Cl)c(Cl)cc2Cl)c(C(F)(F)F)c1,100% (inactive)
3,CC(=O)Nc1ccc(Cl)cc1Cl,90.1% (inactive)
4,CCOC(=O)c1sc(NC(=O)CN2CCC(Cc3ccccc3)CC2)nc1C,98.5% (inactive)
5,CN1CCN(Cc2ccc(NC(=O)c3cncc(C#Cc4cnn5cccnc45)c3)cc2C(F)(F)F)CC1,25.4% (inactive)
6,Fc1cnccc1C1CC(c2ccc(N3CCNCC3)cc2)=NN1 (configuration not stated),114% (inactive)
7,Cc1c(C2=CCCCC2)c2ccccn2c1C(=O)c1cccc(S(=O)(=O)N2CCOCC2)c1,51.5% (inactive)
